Measurements taken from PubChem BioAssay (NCATS).
“And” between values parts separate entries of the source, which are not always exact repeats. Equal entries are not always repeated. Results filed as inconclusive are left out. The source made the active and inactive calls. Calls come from the whole dose curve; as a rule, active = well fitted inhibition curve with a large enough effect; inconclusive = small, poorly fitted or top-dose-only effect; inactive = flat fitted curve, though single readings scatter.

What was measured:
[1] = Drug repurposing screens with cells derived from glioblastoma tumor samples (AID 1345199); conditions: GBM patient neurospheres viability, ATP luminescence, 48 h; note: nearly all actives have a fitted effect of over 40% in size
Outline: (§1)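 Primary testing used CD133+ neurospheres from four GBM patients, seven concentrations, 48 h exposure and ATP-based viability; confirmation added three slower-growing patient lines.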

[2] = tested on: astro; test: as above; conditions: viability, ATP luminescence, 48 h; series mostly up to 45.9 µM
Outline: as §1

[3] = at 45.9 µM (top of the series), tumour line B
[4] = at 45.9 µM (top of the series), tumour line D
[5] = at 46.1 µM (top of the series), tumour line C
[6] = at 46 µM (top of the series), tumour line A
[7] = at 20 µM (top of the series), tumour line C
[8] = at 21.2 µM (top of the series), tumour line B
% is set by controls: 0 for no effect and ±100 for the full control effect; potency is the fitted concentration of half-maximal effect.

CNC(=O)[C@H](Cc1c[nH]c2ccccc12)NC(=O)[C@@H](CC(=O)NO)CC(C)C
inactive: activity, negative = cell killing [1, 3] -23.5% | activity, negative = cell killing [1, 4] -19.3% | activity, negative = cell killing [1, 5] -23.8% | Potency [2]

O=C(O)CCCC/C=C(\c1ccccc1)c1cccnc1
inactive: activity, negative = cell killing [1, 3] -6.07% | activity, negative = cell killing [1, 4] -10.6% | activity, negative = cell killing [1, 5] -17.1% | Potency [2]

CCc1cn([C@H]2C[C@H](O)[C@@H](CO)O2)c(=O)[nH]c1=O
inactive: activity, negative = cell killing [1, 3] -28.6% | activity, negative = cell killing [1, 4] -5.04% | activity, negative = cell killing [1, 6] -8.93% | Potency [2]

Oc1cc(O)cc(O)c1
inactive: activity, negative = cell killing [1, 3] -4.88% | activity, negative = cell killing [1, 4] -12.8% | activity, negative = cell killing [1, 5] -10.5% | Potency [2]

O=S(=O)(O)CCCS(=O)(=O)O
inactive: activity, negative = cell killing [1, 3] -8.81% | activity, negative = cell killing [1, 4] -10.4% | activity, negative = cell killing [1, 5] -13.4% | Potency [2]

Cc1cc2nc3c(=O)[nH]c(=O)nc-3n(C[C@H](O)[C@H](O)[C@H](O)COP(=O)(O)OP(=O)(O)OC[C@H]3O[C@@H](n4cnc5c(N)ncnc54)[C@H](O)[C@@H]3O)c2cc1C
inactive: activity, negative = cell killing [1, 3] -13.1% | activity, negative = cell killing [1, 4] -9.51% | activity, negative = cell killing [1, 6] -9.49% | Potency [2]

CCOC(=O)[C@H](CS)NCCN[C@@H](CS)C(=O)OCC
inactive: activity, negative = cell killing [1, 3] -15.2% | activity, negative = cell killing [1, 4] -8.47% | activity, negative = cell killing [1, 5] -15.5% | Potency [2]

CCCCCCCCCCCCCCCCCCCCCC(=O)Nc1ccn([C@@H]2O[C@H](CO)[C@@H](O)[C@@H]2O)c(=O)n1
inactive: activity, negative = cell killing [1, 3] -14.5% | activity, negative = cell killing [1, 4] -7.79% | activity, negative = cell killing [1, 5] -16.8% | Potency [2]

NC(=O)OCC(O)COc1ccc(Cl)cc1 (stereo unspecified)
inactive: activity, negative = cell killing [1, 7] 0.2% | activity, negative = cell killing [1, 8] -15.4% | activity, negative = cell killing ([1]; at 21.2 µM (top of the series), tumour line D) -22.6% | Potency [2]

NCC[C@H](O)C(=O)N[C@@H]1C[C@H](N)[C@@H](O[C@H]2O[C@H](CN)[C@@H](O)[C@H](O)[C@H]2O)[C@H](O)[C@H]1O[C@H]1O[C@H](CO)[C@@H](O)[C@H](N)[C@H]1O
inactive: activity, negative = cell killing [1, 3] -16.5% | activity, negative = cell killing [1, 4] -17.9% | activity, negative = cell killing [1, 5] -4.11% | Potency [2]

CCCCCCCCCCCCCCCC(=O)OC[C@@H](O)[C@H]1OC[C@H](O)[C@H]1O
inactive: activity, negative = cell killing [1, 3] -4.52% | activity, negative = cell killing [1, 4] 10.4% | activity, negative = cell killing [1, 5] -6.66% | Potency [2]

CN(C)CCC(O)(c1ccccc1)c1ccccc1Cl (stereo unspecified)
inactive: activity, negative = cell killing [1, 3] -11.1% | activity, negative = cell killing [1, 5] -17.6% | Potency [2]
active: Potency ([1]; tumour line A) 11.2 µM

N=C(N)c1ccc(/C=C/c2ccc(C(=N)N)cc2O)cc1
inactive: activity, negative = cell killing [1, 3] -18.3% | activity, negative = cell killing [1, 4] -9.46% | activity, negative = cell killing [1, 5] -14.7% | Potency [2]

NC(=O)Oc1ccc(Cc2ccccc2)cc1
inactive: activity, negative = cell killing [1, 3] -5.11% | activity, negative = cell killing [1, 4] -13.8% | activity, negative = cell killing [1, 5] -22.5% | Potency [2]

CC(C)Cc1ccc([C@@H](C)C(=O)NS(C)(=O)=O)cc1
inactive: activity, negative = cell killing [1, 3] -10.5% | activity, negative = cell killing [1, 4] -14.1% | activity, negative = cell killing [1, 5] -23.4% | Potency [2]

C[C@H](NCCc1ccc(O)cc1)[C@H](O)c1ccc(O)cc1
inactive: activity, negative = cell killing [1, 3] -2.5% | activity, negative = cell killing [1, 4] -20.4% | activity, negative = cell killing [1, 5] -12.8% | Potency [2]

CN[C@H](CC(C)C)C(=O)N[C@H]1C(=O)N[C@@H](CC(N)=O)C(=O)N[C@H]2C(=O)N[C@H]3C(=O)N[C@H](C(=O)N[C@@H](C(=O)O)c4cc(O)cc(O)c4-c4cc3ccc4O)[C@H](O)c3ccc(c(Cl)c3)Oc3cc2cc(c3O[C@@H]2O[C@H](CO)[C@@H](O)[C@H](O)[C@H]2O[C@H]2C[C@](C)(N)C(O)[C@H](C)O2)Oc2ccc(cc2Cl)[C@H]1O (stereo partly specified)
inactive: activity, negative = cell killing [1, 3] -21.4% and -13.5% | activity, negative = cell killing [1, 4] -14.4% and -8.53% | activity, negative = cell killing [1, 5] -11% and 8.66% | Potency [2]

CC(=O)[C@H]1CC[C@H]2[C@@H]3C=CC4=CC(=O)CC[C@@]4(C)[C@H]3CC[C@]12C
inactive: activity, negative = cell killing [1, 7] -18.4% | activity, negative = cell killing [1, 8] -29% | Potency [2]
active: Potency ([1]; tumour line A) 3.55 µM

COc1ccc2cc([C@H](C)CO)ccc2c1
inactive: activity, negative = cell killing [1, 3] -14.5% | activity, negative = cell killing [1, 4] 4.49% | activity, negative = cell killing [1, 5] -21.2% | Potency [2]

CCSc1ccc2c(c1)N(CCCN1CCN(C)CC1)c1ccccc1S2
inactive: activity, negative = cell killing [1, 7] -10.8% | activity, negative = cell killing [1, 8] -0.856% | Potency [2]
active: Potency ([1]; tumour line A) 6.31 µM

CC(C)CN(C[C@@H](OP(=O)(O)O)[C@H](Cc1ccccc1)NC(=O)O[C@H]1CCOC1)S(=O)(=O)c1ccc(N)cc1
inactive: activity, negative = cell killing [1, 3] -7.11% | activity, negative = cell killing [1, 4] -11.4% | activity, negative = cell killing [1, 5] -18.7% | Potency [2]

O=C1CC[C@@H](C(=O)N[C@H]2C[C@@H]2c2ccccc2)N1
inactive: activity, negative = cell killing [1, 3] -8.87% | activity, negative = cell killing [1, 4] -2.23% | activity, negative = cell killing [1, 5] 4.74% | Potency [2]

CCN(CC)CCOC(=O)c1cccnc1
inactive: activity, negative = cell killing [1, 3] -9.24% | activity, negative = cell killing [1, 4] 9.6% | activity, negative = cell killing [1, 5] -9.84% | Potency [2]

CC1CC(O)CC(C)(C)C1 (stereo unspecified)
inactive: activity, negative = cell killing [1, 3] -5.77% | activity, negative = cell killing [1, 4] -9.42% | activity, negative = cell killing [1, 5] -22% | Potency [2]
